Assay outcomes as filed in PubChem BioAssay.
FadD28 binding: inhibitors of FadD28 bisubstrate probe binding, primary screen, biochemical, fluorescence polarization, single point. Mycobacterium tuberculosis FadD28 fatty-acid-AMP ligase. inhibition, % at 12.5 µM. 360,000 compounds, 0.22% hits. AID 588549, 2011; in the data active = inhibition above about 8.5%, passing the limit was not always enough
VHR inh abs: VHR1 phosphatase inhibitors, primary screen, biochemical, absorbance, uHTS; recombinant VHR phosphatase, pNPP absorbance; inhibition, % at 13.3 µM; 290,000 compounds, 0.52% hits; AID 1654, 2009; in the data active = inhibition above about 50%
Target sequence (P51452 whole entry, looked up): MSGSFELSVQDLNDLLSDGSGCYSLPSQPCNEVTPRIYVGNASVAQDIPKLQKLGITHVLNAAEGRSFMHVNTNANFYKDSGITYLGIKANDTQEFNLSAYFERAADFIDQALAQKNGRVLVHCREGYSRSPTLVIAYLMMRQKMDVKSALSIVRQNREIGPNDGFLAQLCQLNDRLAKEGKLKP
SARS 3CLpro inh-1: SARS-CoV 3CLpro protease inhibitors, primary screen, biochemical, quenched FRET | 290,000 compounds, 0.14% hits | AID 1706, 2009 | inhibition, % at 6 µM | recombinant SARS-CoV 3CLpro, quenched FRET peptide cleavage; in the data active = inhibition above about 12%
Mtb hypoxia rep: PubChem AID 1159583 | M. tuberculosis hypoxia-regulated fluorescent reporter, fluorescence | fluorescence inhibition, % (no concentration beside the values) | 300,000 compounds, 0.1% hits; in the data active = fluorescence inhibition mostly above about 23%, no sharp cut-off; inactive = mostly below about 17%
BioA inh: M. tuberculosis BioA enzyme inhibitors, primary screen, biochemical, plate reader, single point, HTS. inhibition, % at 9.99 µM. 7,8-diaminopelargonic acid synthase BioA (Mycobacterium tuberculosis). purified M. tuberculosis BioA enzyme. AID 602481, 2012. 360,000 compounds, 0.096% hits; in the data active = inhibition above about 40%
SARS 3CLpro inh-2: confirmation of SARS coronavirus 3C-like protease inhibitors, retest, confirmation, biochemical; shares compounds with SARS 3CLpro inh-1; QFRET protease activity assay, 3CLpro; inhibition, % at 6 µM; 380 compounds, 36% hits; AID 1879, 2009; in the data active = inhibition above about 13%
Numbers stand for hits; . = inactive; / = no result given. Most compounds without a hit are left out; they make up all but 0.7% or so of the library.

SMILES | FadD28 binding | VHR inh abs | SARS 3CLpro inh-1 | Mtb hypoxia rep | BioA inh | others
Cc1ccc(NC(CNS(=O)(=O)c2ccc(Cl)cc2)c2ccccc2)cc1 (centres undefined) | . | . | 13 | / | . | SARS 3CLpro inh-2=.
CC(C)(C)OC(=O)[C@H](Cc1ccccc1)NC(=O)c1[nH]cnc1C(=O)N[C@@H](Cc1ccccc1)C(=O)OCc1ccccc1 | . | . | 13 | / | . | SARS 3CLpro inh-2=.
CCOc1ccc(N(CC(=O)Nc2ccc(CC)cc2)S(=O)(=O)c2c(C)[nH]c(=O)[nH]c2=O)cc1 | . | . | 14.5 | . | . | SARS 3CLpro inh-2=.
CCCCC(=O)NN=C(C)c1cccc(NC(=O)C2CC2)c1 | / | / | / | . | /
Cc1ccc(Nc2nc(N)c([N+](=O)[O-])c(N3CCOCC3)n2)cc1C | . | . | 12.8 | . | . | SARS 3CLpro inh-2=.
COc1ccc(CCC(C)=NNC(N)=O)cc1 | / | / | / | . | /
Nc1sc(-c2ccccc2)cc1C(=O)N/N=C/c1ccc(Cl)cc1 | . | . | . | / | .
Cc1ccc(NC(=S)Nc2cccc3cnccc23)cc1C | . | . | . | . | .
Cc1ccc(C)c(NC(=S)N2CCCC2)c1 | . | . | . | . | .
O=C(COC(=O)CCc1c[nH]c2ccccc12)Nc1ccccc1 | . | / | / | . | .
CC(=O)c1sc(NN=Cc2cccc([N+](=O)[O-])c2)nc1C | / | / | / | . | /
COC(=O)C=CC(=O)NCc1ccco1 | / | / | / | . | /
O=C(CSc1ccc(F)cc1)Nc1ccc2c(c1)C(=O)NC2=O | . | . | 13 | . | . | SARS 3CLpro inh-2=.
O=C(COC(=O)CCc1c[nH]c2ccccc12)NC(c1ccccc1)c1ccccc1 | . | . | 13 | . | . | SARS 3CLpro inh-2=.
O=C(CN1C(=O)S/C(=C\c2ccccn2)C1=O)Nc1ccccc1 | . | . | . | . | .
CCC(C)C(C(=O)N1CCN(C(=O)OC(C)(C)C)CC1)n1cc(-c2cn(C(C)C(=O)N3CCN(C(=O)OC(C)(C)C)CC3)nn2)nn1 (centres undefined) | / | / | / | . | /
COc1ccc(NS(=O)(=O)c2cc([N+](=O)[O-])ccc2NN=Cc2c(C)[nH]c3ccccc23)cc1 | / | / | / | . | /
Cc1cc(=O)oc2cc(NC(=O)Cc3ccccc3[N+](=O)[O-])ccc12 | . | . | 17 | . | . | SARS 3CLpro inh-2=13
CCC1CCC(N2CCN(c3ccc([N+](=O)[O-])cc3)CC2)CC1 (centres undefined) | . | . | 13.5 | . | . | SARS 3CLpro inh-2=.
O=C(NCC(=O)N(c1ccccc1)C(C(=O)NC1CCCCC1)c1cccnc1)c1cccs1 (centres undefined) | . | 52.0 | . | . | .
O=C(NC1CC=CCC(CC(=O)N(CCO)Cc2ccccc2)C(=O)NCC(c2ccccc2)OC1=O)OCC1c2ccccc2-c2ccccc21 (centres undefined) | / | / | / | . | /
NC(=O)C1CC2(CC(c3cccc(NC(=O)COc4ccc(Cl)cc4)c3)=NO2)CN1C(=O)c1ccccc1 (centres undefined) | / | / | / | . | /
COC(=O)c1cc(-c2ccccc2)sc1N | . | . | 51 | . | . | SARS 3CLpro inh-2=.
Cc1ccc(S(=O)(=O)N2C(c3cccs3)CC=C(C(=O)O)C2c2cccc(Cl)c2)cc1 (centres undefined) | / | / | / | . | /
Cc1ccc(CN(C(=O)Cn2nnc3ccccc32)C(C(=O)NCc2ccco2)c2cccs2)cc1 (centres undefined) | . | . | 25 | / | . | SARS 3CLpro inh-2=19
SMILES | FadD28 binding | VHR inh abs | SARS 3CLpro inh-1 | Mtb hypoxia rep | BioA inh | others
C/C(=N\N=C(/N)SC1CC(=O)N(c2cccc(Cl)c2)C1=O)c1cccs1 (centres undefined) | . | . | 13 | / | . | SARS 3CLpro inh-2=.
O=C(Nc1cccc(NC(=O)c2cccs2)c1)c1ccc(Br)cc1 | . | . | . | / | .
CC(NC(=O)c1nc[nH]c1C(=O)NC(Cc1ccccc1)C(=O)OC(C)(C)C)C(=O)OC(C)(C)C (centres undefined) | / | / | / | . | /
O=C(O)c1ccccc1NS(=O)(=O)c1ccc(NNC(=S)Nc2ccc(OC(F)F)cc2)c([N+](=O)[O-])c1 | 55 | . | 13 | . | / | SARS 3CLpro inh-2=.
C#CCOCCOCCOCCNc1nc(N2CCN(C(=O)C(CCC(=O)O)n3cc(C(N)CO)nn3)CC2)nc(N2CCN(C(=O)C(C(C)CC)n3cc(C(N)Cc4ccc(O)cc4)nn3)CC2)n1 (centres undefined) | / | / | / | . | /
COC(=O)C1=C(c2c(C)noc2C)CC2CCC1N2C(=O)NCc1ccc(F)cc1 (centres undefined) | / | / | / | . | /
CON=C(c1nonc1N)N1CCN(c2ccc([N+](=O)[O-])cc2)CC1 | / | / | / | . | /
Cc1ccc(N2NC(=O)/C(=C/c3ccc(-c4ccc(Cl)c(C(=O)O)c4)o3)C2=O)cc1C | . | . | . | . | .
O=C(O)c1[nH]c2ccccc2c1C(c1cc(Br)ccc1O)c1c(C(=O)O)[nH]c2ccccc12 | 35.3 | . | 13.6 | . | . | SARS 3CLpro inh-2=14.7
Cc1ccc(S(=O)(=O)/C(=C/Cl)NC(=O)c2ccccc2)cc1 | . | . | 16.2 | . | / | SARS 3CLpro inh-2=23.1
Cc1cc2c(cc1C)C(c1ccccc1F)CC(=O)N2 (centres undefined) | . | . | 12.6 | . | . | SARS 3CLpro inh-2=.
O=C(c1ccc(F)cc1)N1CCC2(CC1)NCCc1[nH]cnc12 | . | 55.6 | . | . | /
O=C(c1cc(=O)[nH]c2ccccc12)N1CCN(c2ccccc2)CC1 | . | . | 32.3 | . | . | SARS 3CLpro inh-2=31.4
CCN1CCN(Cc2ccc(NC(=O)c3cc(NC(=O)c4cc(C)on4)cc(OC)c3)cc2C(F)(F)F)CC1 | . | . | . | / | .
COC(=O)C1=C(c2cccc(OCc3ccccc3)c2)CC2CCC1N2C(=O)NCc1ccccc1OC (centres undefined) | / | / | / | . | /
COCCNC(=O)C(c1ccccc1)N(Cc1cccs1)C(=O)Cn1nnc2ccccc21 (centres undefined) | . | . | 23 | / | . | SARS 3CLpro inh-2=21
CC(=O)Nc1cccc(Oc2ncnc3scc(-c4ccccc4)c23)c1 | . | . | . | . | .
CC(C)CC(CN=[N+]=[N-])N1CCN(C)CCC1=O (centres undefined) | / | / | / | . | /
O=[N+]([O-])c1ccn(-c2nc(-c3cccs3)cc(C(F)(F)F)n2)n1 | . | 54.1 | . | . | .
NC(=O)CCn1c(C(=O)c2cc(Cl)c(N)c(Cl)c2)c2ccccc2[n+]1[O-] | . | . | 30 | . | . | SARS 3CLpro inh-2=35
CC1=NN(C(C#N)c2ccccc2O)C(C)(C)C1 (centres undefined) | . | . | . | . | /
O=C(NN=Cc1ccnc2ccccc12)c1ccccc1O | / | / | / | . | /
CCOc1cc(C(N)=O)cc(Br)c1OC | . | . | 15 | . | . | SARS 3CLpro inh-2=.
O=C(c1ccco1)N1CCN(C(=O)c2cc(=O)[nH]c3ccccc23)CC1 | . | / | / | . | .
CCOCCCNC(=S)N1CCCN(c2nc3cc(C)c(C)cc3cc2C#N)CC1 | . | 52 | . | . | /
COc1cc(/C=N\NC(=O)Cn2nnc3ccccc32)cc(OC)c1OC | . | . | 37.5 | / | / | SARS 3CLpro inh-2=56.6
S=c1[nH]nc(-c2ccco2)n1N=Cc1ccc(Br)s1 | / | / | / | . | /
O=c1cc2c(=O)oc3cc(O)c(O)oc3c2c(O)c1O | 10.6 | 111.6 | . | . | .
